Assay [1] can be described thus: STM_H9_OrnithineISnorm_perc: Stemina devTOX quickPredict H9 human embryonic stem cell (hESC)-based Assay for Ornithine (ORN) Metabolite Biomarker, Normalized (AID 2283712; active = hit-call score of the fitted dose curve at least 0.9, where 1 is the maximum; inactive = score below 0.9;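 also: ornithine released into spent medium during last day measured by mass spectrometry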). The method, boiled down: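 Undifferentiated pluripotent H9 hESCs were exposed to compound for 72h, with media and compound replaced every 24h. Ornithine in final 24-h conditioned media was measured by UPLC-HRMS, normalized to 13C-labeled spike-in standard and to median 0.1% DMSO control.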

Assay [2] is described as follows: STM_H9_CystineISnorm_perc: Stemina devTOX quickPredict H9 human embryonic stem cell (hESC)-based Assay for Cystine (CYSS) Metabolite Biomarker, Normalized (AID 2283713; active = hit-call score of the fitted dose curve at least 0.9, where 1 is the maximum; inactive = score below 0.9). In a few lines: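 Undifferentiated H9 hESCs were exposed to compound for 72h, with medium and compound replaced every 24h. Final-24h conditioned medium was deproteinized and analyzed by UPLC-HRMS. Cystine EIC area was normalized to spiked C13 standard and 0.1% DMSO median.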

Assay [3] is described as follows: CEETOX_H295R_MTT_cell_viability: Viability Assessment in the CeeTox HT-H295R MTT Assay (AID 2283718; active = hit-call score of the fitted dose curve at least 0.9, where 1 is the maximum; inactive = score below 0.9). The method, boiled down: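 H295R cells prestimulated 48 h with 10 uM forskolin, then exposed 48 h to test chemical (0.1% DMSO final). Viability by MTT (0.5 mg/ml, 4 h, 37 C), absorbance 570/650 nm; percent change versus DMSO, bidirectional fit.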
Assay [4] can be described thus: Tanguay_ZF_120hpf_ActivityScore_legacy: (Legacy) Oregon State University Tanguay Lab 120 Hour Post-fertilization zebrafish Assay Score for Activity (AID 2283742).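 As to AC50: static exposure from 6 hpf until 120 hpf at 28 °C.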 In a few lines:
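Tropical 5D wild-type zebrafish embryos, dechorionated with pronase at 4 hpf, were exposed singly from 6 hpf to 120 hpf statically at 28C in 0.64% DMSO. Malformations and mortality were scored as binary by brightfield, with the activity score combining 18 morphology components.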

A short description of assay [5]: ACEA_AR_agonist_AUC_viability: ACEA Biosciences xCELLigence Real-Time Cell Analysis on Androgen Receptor Agonism for Viability (AID 2283775).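 As to AC50: viability read 80 hours after compound addition.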 In a few lines:
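Read-out is area under the impedance curve at 80 h post-dose in 22Rv1 cells, with DMSO as baseline and signal loss taken as reduced viability. Compounds ran in duplicate from 100 uM final.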

Assay [6] can be described thus: STM_H9_OrnCyssISnorm_ratio: Stemina devTOX quickPredict H9 human embryonic stem cell (hESC)-based Assay for Ornithine (ORN):Cystine (CYSS) Ratio (AID 2283714). The method, boiled down: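 Undifferentiated H9 hESCs were exposed to compound for 72h with media and chemical replaced every 24h. Final 24-h conditioned media were deproteinized and analysed by UPLC-HRMS. ORN and CYSS peak areas were normalized to C13 internal standards and the ratio taken versus 0.1% DMSO.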

Assay [7] can be described thus: ArunA_Migration_hNP: ArunA Biomedical's Oris Neuroprogenitor (hNP) Cell Migration Assay (AID 2283754). In a few lines:
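Human H9-derived hNP1 neuroprogenitors on Matrigel with LIF/bFGF, plated around seeding stoppers for 16 h at 37C; stoppers removed at start of 72 h chemical exposure. Calcein-AM staining, fluorescence 494/517 nm in detection zone; loss-of-signal vs DMSO; cytochalasin D control.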

The nature of assay [8]: ArunA_Migration_hNC: ArunA Biomedical's Oris Neural Crest (hNC) Cell Migration Assay (AID 2283755). The method, boiled down:
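Human H9-derived neural crest stem cells, 60,000/well on Matrigel, 16 h at 37C, then 72 h chemical exposure after seeding-stopper removal. Migration into detection zone read as calcein-AM fluorescence (ex494/em517), relative to DMSO.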

The nature of assay [9]: ArunA_NOG_NucleusCount: ArunA Biomedical's Neurite Outgrowth (NOG) Assay for Nucleus Count (AID 2283756). The method, boiled down: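 Human H9-derived differentiated neurons were exposed for 48 h right after seeding. Hoechst-stained nuclei gated by size and intensity were counted by automated high-content imaging as viable neurons. Loss of signal vs DMSO.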
Assay [10] in a line: ArunA_NOG_NeuriteLength: ArunA Biomedical's Neurite Outgrowth (NOG) Assay for Neurite Length (AID 2283757). In a few lines:
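Differentiated human H9-derived neurons were exposed for 48 h from seeding, then stained with Hoechst and βIII-tubulin. Automated high-content imaging gave total neurite length per valid neuron, counting processes >10 um. Loss of signal was scored versus DMSO.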

Assay [11] is described as follows: ArunA_NOG_NeuritesPerNeuron: ArunA Biomedical's Neurite Outgrowth (NOG) Assay for Neurites Per Neuron (AID 2283758). In a few lines:
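Differentiated human H9-derived neurons exposed to chemicals for 48 h from seeding, then stained with Hoechst and βIII-tubulin/DyLight 488. Automated imaging counted neurites (processes >10 um) per valid neuron; loss of signal versus DMSO scored.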

The nature of assay [12]: ArunA_NOG_BranchPointsPerNeurite: ArunA Biomedical's Neurite Outgrowth (NOG) Assay for Branch Points Per Neurite (AID 2283759). The method, boiled down:
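Automated image analysis traced neurites (processes >10 um) from valid cell bodies after Hoechst and βIII-tubulin staining. hNN cells from H9 embryonic stem cells, 48 h exposure. Fitted bidirectionally against DMSO.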

The nature of assay [13]: CCTE_Padilla_ZF_144hpf_TERATOSCORE: (Legacy) CCTE's 144 Hour Post-fertilization zebrafish Assay Teratoscore, Padilla Lab (AID 2283679; active = hit-call score of the fitted dose curve at least 0.9, where 1 is the maximum; inactive = score below 0.9;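 as to AC50: zebrafish embryos with chorions exposed by immersion from 6-8 hpf to 5 dpf with daily renewal; teratogenicity score from eye scoring of death hatching and malformations at 144 hpf; higher score means more developmental defects relative to DMSO baseline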). The method, boiled down:
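Larvae scored by eye at 144 hpf for death, hatching and malformations after a day in clean Hanks'. Before that, daily-renewed exposure at 80 uM (0.4% DMSO, 26C) from roughly 6-8 hpf through 5 dpf, 4 embryos per chemical.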

In assay [14] the test system is Thyroperoxidase (TPO), gene 445522. Put plainly: CCTE_Simmons_GUA_TPO: CCTE's Guaiacol Assay for Thyroperoxidase (TPO) Inhibition, Simmons Lab (AID 2283750). In a few lines: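 Porcine thyroid microsomes (25 ug) in 200mM potassium phosphate, preincubated 30 s at 37C with compound (8 concentrations, 5 nM–87.5 uM) and 35mM guaiacol; 1mM H2O2 starts reaction. Absorbance change at 450nm over first 80 s; loss of signal versus DMSO, three replicates.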

Assay [15] can be described thus: ArunA_CellTiter_hNC: Viability Assessment in the ArunA Biomedical's Oris Neural Crest (hNC) Cell Migration Assay (AID 2283752). The method, boiled down:
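Human H9-derived neural crest stem cells were plated at 60,000 per well on Matrigel in growth medium with LIF and bFGF, incubated 16 h at 37C, then exposed to chemical for 72 h. Viability was read with CellTiter Aqueous One as loss of signal versus DMSO.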

Assay [16] can be described thus: ArunA_CellTiter_hNP: Viability Assessment in the ArunA Biomedical's Oris Neural Crest (hNC) Cell Migration Assay (AID 2283753). The method, boiled down: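 H9-derived hNP1 neuroprogenitors, 60,000/well on Matrigel, cultured 16 h, then 72 h chemical exposure in test medium. Cell titer via CellTiter Aqueous One; positive-direction fit vs DMSO.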

Inconclusive results are not listed. The source made the active and inactive calls. The calls were made as follows, unless noted: active = hit-call score of the fitted dose curve at least 0.9, where 1 is the maximum; inconclusive = response in the unintended direction; inactive = score below 0.9.

For `Cc1cccc(Nc2cc(Cl)nc(SCC(=O)O)n2)c1C`, the outcome in assay [1], in [3], in assay [4] and in assay [5] was inactive. Further, the AC50 in assay [2] is 53.6 µM (active).
Turning to `CCCc1cc(=O)[nH]c(=S)[nH]1`, the outcome in assay [1], in [2], in assay [6], in [4], in assay [7] and in [8] was inactive. The result in assay [9], in [10], in [11] and in assay [12] was inactive.
Take `CC(=O)C(C)=CC1C(C)=CCCC1(C)C` (configuration not stated): the call in assay [13], in assay [4] and in assay [5] was inactive.
For `CCNc1cccc(C)c1`, the compound was classed as inactive in assay [4], in assay [14] and in [5].
Turning to `C=CCc1ccc(O)c(OC)c1`, the compound was called inactive in assay [3], in [4] and in [5].
Regarding `Cc1cc(=O)[nH]c(=S)[nH]1`, the call in assay [4] and in assay [5] was inactive. In addition, the AC50 in assay [14] is 7.71 µM (active).
`c1cc(-c2ccncc2)ccn1`: the call in [3], in assay [4] and in [5] was inactive.
With `CCCCOC(=O)CCCCCCCCC(=O)OCCCC`, the call in assay [4] was inactive.
In the case of `CCCCCCCCCCCCCCCC`, in assay [4], the compound was classed as inactive.
As for `CCCCC(CC)COC(=O)CC(C(=O)OCC(CC)CCCC)S(=O)(=O)O` (configuration not stated), the outcome in [1], in assay [2], in assay [6], in [4], in assay [15] and in [9] was inactive. Also, the call in [10] and in [11] was inactive. In addition, the concentration at half-maximal activity (AC50) in [16] was 7.54 µM (active); in assay [7], 77.9 µM (active); in assay [8], 28.7 µM (active); in [5], 88.4 µM (active).
As for `CCOC(=O)CCC(=O)OCC`, the outcome in assay [4] was inactive.
`CC(CO)OC(C)CO` (configuration not stated) (tested in a mixture with another compound): the result in [1], in assay [2], in assay [4] and in assay [5] was inactive.
With `O=c1[nH]cc(F)c(=O)[nH]1`, the AC50 is 4.61 µM (active) in [1], 2.71 µM (active) in assay [2], 3 µM (active) in [6] and 2.42 µM (active) in assay [5]. Also, in assay [4], the compound was called inactive.
As for `COc1ccc(C)cc1N`, the compound was called inactive in assay [3], in assay [4] and in [5].
With `Cc1nc(-c2ccc3c(c2)CCN(CCC2CCC(NC(=O)/C=C/c4ccc(F)cc4)CC2)CC3)no1` (configuration not stated), the outcome in assay [1], in assay [2], in assay [3], in assay [4] and in assay [5] was inactive.
As for `CCc1c(C(=O)NN2CCCCC2)nn(-c2ccc(Cl)cc2Cl)c1-c1ccc(Br)cc1`, the AC50 was 0.533 µM (active) in assay [13], 39.9 µM (active) in assay [4] and 12.7 µM (active) in assay [5].
With `Cc1ccc(N(C)C)cc1`, in assay [14], the AC50 was 95.1 µM (active).
Take `Cc1ccc(C)c(O)c1C`: the outcome in assay [14] was inactive.

The values are drawn from PubChem BioAssay (EPA / NIEHS).
